Values joined by “and” are separate entries in the source; they are usually repeats but may differ in a detail not shown here. Equal values may be shown once. Among all 5,500 compounds or so, about 2,000 (36%) were called active. Inconclusive results (about 18%) are left out. Rule as the data show it: active = normalized growth mostly below about 0.91 (no sharp cut-off); inconclusive = no clear call, values can overlap the other calls; inactive = mostly above about 0.92. The list shows a part of the results.
Assay: chemical genetic growth profiling, strain panel (AID 1159580);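 also: tested at 20 µM; growth read once vehicle control cultures reached saturation at 30 °C; 1 = growth at the plate median or of vehicle wells; lower values mean less growth of the strain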
Conditions: S. cerevisiae deletion strains, growth OD

Measured: normalized growth

C[C@@H]1CC[C@@]2(OC1)OC1CC3C4CC=C5C[C@@H](O)CC[C@]5(C)C4CC[C@]3(C)C1[C@@H]2C (some centres not stated)
inactive: locus YAL021C, strain ccr4, hits give low values 1.02 | locus YAL026C, strain drs2, hits give low values 1.01 | locus YAL030W, strain snc1, hits give low values 0.996 | locus YBL061C, strain skt5, hits give low values 0.996 | locus YBR009C, strain hhf1, hits give low values 1.01 | locus YBR021W, strain FUR4, hits give low values 1.06 | locus YBR023C, strain chs3, hits give low values 1 | locus YBR171W, strain sec66, hits give low values 1 | locus YBR229C, strain ROT2, hits give low values 1 | locus YBR231C, strain swc5, hits give low values 0.996 | locus YBR279W, strain paf1, hits give low values 1 | locus YCL011C, strain gbp2, hits give low values 1.01 | locus YCL016C, strain dcc1, hits give low values 0.996 | locus YCL029C, strain bik1, hits give low values 0.965 | locus YCL061C, strain MRC1, hits give low values 0.999 | locus YCL069W, strain vba3, hits give low values 0.995 | locus YCR088W, strain abp1, hits give low values 1 | locus YDL005C, strain med2, hits give low values 1 | locus YDL035C, strain GPR1, hits give low values 1.02 | locus YDL040C, strain nat1, hits give low values 1 | locus YDL074C, strain BRE1, hits give low values 1.02 | locus YDL101C, strain DUN1, hits give low values 0.99 | locus YDL134C, strain PPH21, hits give low values 0.977 | locus YDL185W, strain tfp1, hits give low values 0.959 | locus YDL192W, strain arf1, hits give low values 0.981 | locus YDR001C, strain nth1, hits give low values 1 | locus YDR069C, strain doa4, hits give low values 1.01 | locus YDR101C, strain arx1, hits give low values 0.997 | locus YDR137W, strain rgp1, hits give low values 0.991 | locus YDR150W, strain NUM1, hits give low values 0.995 | locus YDR159W, strain sac3, hits give low values 0.997 | locus YDR162C, strain NBP2, hits give low values 1.01 | locus YDR195W, strain ref2 0.991 | locus YDR297W, strain sur2, hits give low values 1.01 | locus YDR318W, strain mcm21, hits give low values 0.972 | locus YDR334W, strain swr1, hits give low values 1.01 | locus YDR335W, strain msn5, hits give low values 1 | locus YDR388W, hits give low values 0.976 | locus YDR392W, strain spt3, hits give low values 0.985 | locus YDR502C, strain sam2, hits give low values 0.986 | locus YEL003W, strain gim4, hits give low values 1 | locus YEL037C, strain rad23, hits give low values 0.994 | locus YEL061C, strain CIN8 (second series), hits give low values 1.01 | locus YER015W, strain faa2, hits give low values 0.979 | locus YER016W, strain bim1, hits give low values 0.993 | locus YER110C, hits give low values 0.969 | locus YER111C, strain swi4, hits give low values 1.01 | locus YER155C, strain BEM2 (second series), hits give low values 1.02 | locus YER155C, strain BEM2, hits give low values 1 | locus YER167W, strain BCK2, hits give low values 1.01 | locus YFR010W, strain ubp6, hits give low values 1.01 | locus YGL078C, strain dbp3, hits give low values 0.973 | locus YGL086W, strain mad1, hits give low values 0.997 | locus YGL167C, strain pmr1, hits give low values 0.994 | locus YGL173C, strain kem1, hits give low values 1.01 | locus YGL227W, strain vid30, hits give low values 0.978 | locus YGL240W, strain doc1, hits give low values 0.985 | locus YGL248W, strain PDE1, hits give low values 1.01 | locus YGL253W, strain hxk2, hits give low values 1.01 | locus YGR078C, strain PAC10, hits give low values 0.982 | locus YGR135W, strain pre9, hits give low values 0.951 | locus YGR252W, strain gcn5, hits give low values 0.989 | locus YHR013C, strain ard1, hits give low values 0.986 | locus YHR027C, strain rpn1, hits give low values 0.986 | locus YHR030C, strain SLT2, hits give low values 0.994 and 0.991 | locus YHR079C, strain IRE1 (second series), hits give low values 0.979 | locus YHR079C, strain IRE1, hits give low values 0.979 | locus YHR094C, strain hxt1, hits give low values 0.985 | locus YHR129C, strain ARP1, hits give low values 0.993 | locus YHR142W, strain chs7, hits give low values 1.01 | locus YHR200W, strain rpn10, hits give low values 0.999 | locus YIL066C, strain RNR3, hits give low values 1.01 | locus YIL073C, strain SPO22, hits give low values 0.882 | locus YIL125W, strain kgd1, hits give low values 0.985 | locus YIR030C, strain dcg1, hits give low values 0.96 | locus YJL092W, strain hpr5, hits give low values 1 | locus YJL095W, strain BCK1 (second series), hits give low values 0.995 | locus YJL095W, strain BCK1, hits give low values 0.989 and 0.99 | locus YJL115W, strain asf1, hits give low values 0.997 | locus YJL129C, strain trk1, hits give low values 0.97 | locus YJL134W, strain LCB3, hits give low values 1 | locus YJL154C, strain vps35, hits give low values 0.998 | locus YJL164C, strain tpk1, hits give low values 1 | locus YJL166W, strain qcr8, hits give low values 1.01 | locus YJL168C, strain set2, hits give low values 0.977 | locus YJL187C, strain SWE1 (second series), hits give low values 0.988 | locus YJL187C, strain SWE1, hits give low values 1.02 | locus YJR043C, strain POL32, hits give low values 1.04 | locus YJR066W, strain TOR1, hits give low values 0.95 | locus YKL009W, strain mrt4, hits give low values 0.986 | locus YKL068W, hits give low values 0.984 | locus YKL085W, strain MDH1 (second series), hits give low values 0.998 | locus YKL085W, strain MDH1, hits give low values 0.998 | locus YKL160W, strain elf1, hits give low values 0.987 | locus YKR001C, strain vps1, hits give low values 0.985 | locus YKR026C, strain gcn3, hits give low values 1 | locus YKR091W, strain srl3, hits give low values 0.996 | locus YLL001W, strain dnm1, hits give low values 0.997 | locus YLL026W, hits give low values 1 | locus YLL041C, strain sdh2, hits give low values 1 | locus YLR027C, strain aat2, hits give low values 0.993 | locus YLR039C, strain RIC1, hits give low values 1.05 | locus YLR058C, strain SHM2, hits give low values 1 | locus YLR102C, strain apc9, hits give low values 0.986 | locus YLR113W, strain HOG1, hits give low values 0.964 | locus YLR221C, strain rsa3, hits give low values 0.989 | locus YLR258W, strain gsy2, hits give low values 0.995 | locus YLR262C, strain YPT6 (second series), hits give low values 0.994 | locus YLR262C, strain YPT6, hits give low values 1.1 | locus YLR268W, strain sec22, hits give low values 1.01 | locus YLR320W, strain mms22, hits give low values 0.995 | locus YLR342W, strain FKS1, hits give low values 0.996 | locus YLR357W, strain rsc2, hits give low values 1.04 | locus YLR370C, strain arc18, hits give low values 1 | locus YLR371W, strain rom2, hits give low values 0.964 | locus YLR384C, strain iki3, hits give low values 1 | locus YLR418C, strain cdc73, hits give low values 0.992 | locus YML016C, strain PPZ1, hits give low values 1.01 | locus YML032C, strain rad52, hits give low values 0.971 | locus YML120C, strain ndi1, hits give low values 1 | locus YML124C, strain tub3, hits give low values 0.978 | locus YMR058W, strain fet3, hits give low values 1 | locus YMR078C, strain ctf18, hits give low values 0.951 | locus YMR125W, strain sto1, hits give low values 0.995 | locus YMR129W, hits give low values 0.996 | locus YMR205C, strain PFK2, hits give low values 0.995 | locus YMR223W, strain ubp8, hits give low values 0.963 | locus YMR231W, strain pep5, hits give low values 1.02 | locus YMR263W, strain SAP30, hits give low values 0.988 | locus YMR307W, strain GAS1, hits give low values 1.24 | locus YNL067W, strain RPL9B, hits give low values 0.973 | locus YNL071W, strain lat1, hits give low values 1.01 | locus YNL153C, strain GIM3, hits give low values 0.99 | locus YNL183C, strain NPR1, hits give low values 0.964 | locus YNL209W, strain ssb2, hits give low values 0.997 | locus YNL233W, strain BNI4, hits give low values 1.01 | locus YNL248C, strain rpa49, hits give low values 0.999 | locus YNL250W, strain rad50, hits give low values 0.954 | locus YNL271C, strain bni1, hits give low values 0.986 | locus YNL298W, strain CLA4, hits give low values 0.977 | locus YNL307C, strain MCK1, hits give low values 0.992 | locus YNL322C, strain KRE1 (second series), hits give low values 0.997 | locus YNR049C, strain mso1, hits give low values 1 | locus YNR052C, strain pop2, hits give low values 0.968 | locus YOL012C, strain htz1 1.17 | locus YOL147C, strain pex11, hits give low values 0.979 | locus YOR001W, strain rrp6, hits give low values 0.982 | locus YOR061W, strain CKA2, hits give low values 1.01 | locus YOR069W, strain VPS5, hits give low values 0.996 | locus YOR070C, strain gyp1, hits give low values 0.985 | locus YOR080W, strain dia2, hits give low values 0.999 | locus YOR083W, strain WHI5, hits give low values 0.983 | locus YOR106W, strain vam3, hits give low values 0.994 | locus YOR136W, strain idh2, hits give low values 0.989 | locus YOR144C, strain elg1, hits give low values 0.99 | locus YOR184W, strain ser1, hits give low values 1.03 | locus YOR231W, strain MKK1, hits give low values 0.988 | locus YOR265W, strain rbl2, hits give low values 1.01 | locus YOR270C, strain vph1, hits give low values 0.999 | locus YOR290C, strain snf2, hits give low values 0.949 | locus YOR316C, strain cot1, hits give low values 0.974 | locus YPL051W, strain arl3, hits give low values 0.999 | locus YPL055C, strain LGE1, hits give low values 1.03 | locus YPL078C, strain atp4, hits give low values 1.01 | locus YPL106C, strain sse1, hits give low values 1.02 | locus YPL240C, strain hsp82, hits give low values 0.986 | locus YPL256C, strain CLN2, hits give low values 0.974 | locus YPR119W, strain clb2, hits give low values 0.967 | locus YPR141C, strain kar3, hits give low values 0.951 | locus YPR163C, strain tif3, hits give low values 0.969 | locus YPR167C, strain met16, hits give low values 0.983 | strain wtn01, hits give low values 1.01
